Results from PubChem BioAssay (NCI).
Compounds without any hit were thinned out: in the full panel of roughly 83,000, 20% have a hit.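 Interpretation: 100, growth as untreated; towards 0, rising growth inhibition; 0, no net growth; 0 to -100, cell death. Compounds scoring below 10 were considered active.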 The source made the active and inactive calls.

tested on: HS 578T breast; assay: NCI-60 one-dose screen, 48 h (100 = growth as untreated, 0 = no growth, -100 = all killed); details: 10 µM

SMILES	growth
CCOc1ccc(Nc2nc3ccccc3nc2Nc2ccc(OCC)cc2)cc1	107% (inactive)
O=c1cc(-c2ccccc2)oc2cc(OCCCCNCc3ccccc3)cc(O)c12	39.6% (inactive)
Cc1ccc(C(C)C)cc1NC(=O)c1ccccc1N(C)C	110% (inactive)
CCCCSc1nc(Nc2ccc(/C(C)=N/NC(N)=S)cc2)c(C#N)c(-c2ccc(F)cc2)n1	28.8% (inactive)
O=C(c1ccc(Cl)cc1)C1[C@H](c2ccccc2Br)[C@@H](c2ccccc2)NC12C(=O)Nc1ccccc12 (some centres not stated)	18% (inactive)
CC(=O)c1ccc(NC(=O)NCn2c(=O)[nH]c3ccccc3c2=O)cc1	97.3% (inactive)
[2H]C([2H])([2H])Oc1ccc2ncc(C#Cc3cncc(C(=O)Nc4ccc(CN5CCN(C)CC5)c(C(F)(F)F)c4)c3)n2n1	-47.9% (active)
O=C1Nc2cc(Cl)ccc2/C1=C/c1ccc(OCc2ccc(Br)cc2F)cc1	-16.8% (active)
C[C@H]1[C@H](C)CC[C@]2(COC(=O)CCC(=O)NCC#CCN3CCNCC3)CC[C@]3(C)C(=CC[C@@H]4[C@@]5(C)CCCNC(C)(C)[C@@H]5CC[C@]43C)[C@H]12	60.8% (inactive)
COc1ccc2nc(Cl)c(-c3cc(-c4ccccc4)nc(N)n3)cc2c1	59.3% (inactive)
COc1ccc(CN2[C@H](C(=O)NCCCCCCC(=O)NO)Cc3c([nH]c4ccccc34)[C@H]2C2CC2)cc1	-1.3% (active)
CN1CCN(c2ccc(Nc3nc(NCCCNC(=O)c4ccccc4)c4sccc4n3)cc2)CC1	78.8% (inactive)
